Screens from PubChem.
Shown are actives, neighbours in structure and some others; about 2.6% of the full set was active somewhere.
PHOSPHO1 inh – inhibitors of human PHOSPHO1 phosphatase. Q8TCT1. recombinant PHOSPHO1, absorbance phosphatase assay. inhibition, % at 13.3 µM. 1.1% of 290,000 active; in the data active means inhibition above about 60%
eIF4H inh – inhibitors of RNA binding by human eIF4H | Q15056 | AID 2012 | 0.94% of 290,000 active | inhibition, % at 35 µM | eIF4H fluorescence polarization binding assay;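 further: calls also rest on retests at 20 µM and on dose response follow-up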
PABP polyA inh – PABP-poly(A) binding inhibition; P11940; PABP-poly(A) RNA binding, fluorescence polarization; calls only at 35 µM; 1% of 290,000 active; AID 2014;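 further: calls also rest on retests at 20 µM and on dose response follow-up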
AI-2 QS mod – modulates the Vibrio harveyi AI-2 quorum sensing system; 0.4% of 300,000 active; AID 2094; Vibrio harveyi JMH597 AI-2 luminescence/OD600 ratio, 9 h; active compounds read low; strain lacks LuxN and CqsS sensors; 0 = neutral-control median; activity change, % at 7.5 µM; in the data active means activity change below about -75%, passing the limit was not always enough; inconclusive means no clear call, values can overlap the other calls;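 further: luminescence divided by OD600 gain over 9 h not by final OD600 alone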
ABCB6 inh 2 – blocks the human ABCB6 transporter. Q9NP58. K562-ABCB6 porphyrin accumulation, flow cytometry, 1 h; active compounds read low. fluorescence ratio to DMSO, % at 10 µM. 0.19% of 360,000 active. AID 602162;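 active means fluorescence ratio to DMSO below 75%, the collection mean minus 3 SD; inconclusive means too few cells collected in the well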;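 further: signal is porphyrin accumulated inside mitochondria; lower ratio means ABCB6 inhibition with less porphyrin fluorescence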
PABP1 MLLE inh – blocks PAM2 peptide binding to the PABP1 MLLE domain; GST-MLLE / FITC-PAM2 fluorescence polarization; 0.36% of 360,000 active; AID 588489; P11940; inhibition, % at 20 µM; in the data active means inhibition above about 35%, passing the limit was not always enough
A number is an active result; 0 = inactive; ? = inconclusive; - = no result given; + = active, no number. Unless noted, how the calls were made is not given here.

SMILES	PHOSPHO1 inh	eIF4H inh	PABP polyA inh	AI-2 QS mod	ABCB6 inh 2	PABP1 MLLE inh
O=C(OCc1nc2ccccc2s1)c1ccc(Br)o1	0	7.1	+	0	0	0
CC(C)(C)C(=O)O/N=C(\N)c1ccc([N+](=O)[O-])s1	0	0	0	-84	0	0
NS(=O)(=O)c1ccc(NC(=O)C2C3C=CC(C3)C2C(=O)O)cc1 (centres undefined)	60	0	0	0	0	0
COc1cccc(C(=O)NCc2ccc3[nH]c(C)cc3c2)c1	0	0	0	0	0	38
O=C(Cc1ccc(S(=O)(=O)N2CCOCC2)s1)Nc1nc2c(s1)CCCC2	94	60	+	0	0	0
O=C1c2ccccc2S(=O)(=O)N1CC(O)Cn1ccc2ccccc21 (centres undefined)	0	88	+	0	0	0
CCCCNC(=S)N(CCCO)Cc1cc2cc3c(cc2[nH]c1=O)OCO3	-	-	-	-	0	0
C[C@@H]1CN([C@H](C)CO)C(=O)CCCn2nncc2CO[C@H]1CN(C)C(=O)Cc1ccccc1	-	-	-	-	0	0
Brc1cccc(-c2nnc3sc(CNCc4ccco4)cn23)c1	82.8	0	0	0	0	0
CC1CCCC(NC(=O)c2cc(S(=O)(=O)N3CCCCC3)c[nH]2)C1C (centres undefined)	-	-	-	-	0	0
CC(C)N1CC(=O)N2CSCC2C1=O (centres undefined)	-	-	-	-	0	-
CCc1nnc(NS(=O)(=O)c2ccc(NC(=S)NC(=O)c3cccnc3)cc2)s1	0	0	0	0	0	0
CCCCc1ccc(S(=O)(=O)Nc2nnc(C)s2)cc1	-	0	0	-98	0	0
CC(C)NC(=O)OC1CC2CC1[C@H]1CCCCN1C2=O (some centres undefined)	-	-	-	-	0	-
O=C1c2ccccc2CC1Sc1nnc(-c2ccccn2)o1 (centres undefined)	69	0	0	0	0	0
Cc1ccc(NC(=O)c2cc(S(=O)(=O)Nc3ccc(C)cc3)cs2)cc1	-	-	-	-79	0	0
COC(=O)c1ccc(CNC(=O)CC[C@H]2O[C@@H](n3cc(C)c(=O)[nH]c3=O)C[C@@H]2O)cc1	-	-	-	-	0	0
COc1cccc(CC2(CO)CCCN(Cc3sc(N4CCCC4)nc3Cl)C2)c1 (centres undefined)	0	56	+	0	0	0
N#Cc1c(N)[nH]c(C(=O)c2ccccc2)c1-c1ccccc1Br	-	-	-	-	0	-
CCOc1ccccc1C(=O)N1CCN=C1SCc1cccnc1	0	0	0	0	0	40
CCNC(=O)C1(C)CCCN(Cc2cc(-c3ccccc3)n(C)n2)C1 (centres undefined)	-	-	-	-	0	0
O=C1c2ccccc2C(c2nnnn2-c2ccc3c(c2)OCCO3)N1CCCN1CCOCC1 (centres undefined)	-	-	-	-	0	-
CC1CCCN(c2nc3ccccc3nc2C(C#N)S(=O)(=O)c2cccs2)C1 (centres undefined)	102	0	0	0	0	51
O=C(NCc1cc(Cl)cc(Cl)c1)c1ccc2nc(COCCO)[nH]c2c1	-	-	-	-	0	0
CC(O)(c1cccnc1)c1nc(/C=C/c2ccccc2)cs1 (centres undefined)	-	-	-	-	0	0
SMILES	PHOSPHO1 inh	eIF4H inh	PABP polyA inh	AI-2 QS mod	ABCB6 inh 2	PABP1 MLLE inh
CCCCCC(=O)N1C[C@H](O)[C@@H](n2cc(-c3ccc(F)cc3)nn2)C[C@@H]1c1ccc(OC)cc1	-	-	-	-	0	0
O=C(O)C1Cc2ccccc2CN1S(=O)(=O)/C=C/c1ccccc1 (centres undefined)	0	0	0	0	0	0
COc1cc(Cl)c(C)cc1NC(=O)CSc1sc2c(O)cc(=O)[nH]c2c1C#N	0	71	+	0	0	0
CCCN(C)C1CN(Cc2cn(Cc3ccc(C)cc3)nn2)S(=O)(=O)C1 (centres undefined)	-	-	-	-	0	-
Cc1ccccc1NS(=O)(=O)c1ccc(C(=O)NCC(c2ccco2)N2CCCCC2)cc1 (centres undefined)	-	-	-	0	0	0
Cc1cccc(N(C)C(=O)CCS(=O)(=O)c2cc3c(cc2Cl)NC(=O)CO3)c1	0	0	0	0	0	39.3
Cc1nc2cc3nc(C)sc3cc2s1	67.5	0	0	0	0	0
COc1ccc([C@H]2CC(=O)C[C@@H](CCn3cccn3)O2)cc1	-	-	-	-	0	-
Cn1c(=O)c2ncn(CC(=O)NCCOc3ccc(C(C)(C)C)cc3)c2n(C)c1=O	0	0	0	0	0	0
CCc1ccccc1N(C(C)=O)c1nc(CCl)cs1	0	+	0	0	0	0
Cc1ccccc1NC(=O)CCS(=O)(=O)c1ccc(Br)cc1	0	0	0	0	0	0
Cc1nnc(NC(=O)C2c3ccccc3Oc3ccccc32)s1	0	0	0	0	0	38
CCOc1ccc(Nc2cc(Nc3ccccc3OCC)nc(C=C(C#N)C#N)n2)cc1	0	0	+	0	0	0
NC(=S)Nc1nc2ccccc2[nH]c1=O	66	0	0	0	-	-
CCNC(=O)C1(C)CCCN1C(=O)c1ccc2c(c1)OCO2 (centres undefined)	-	-	-	-	0	0
O=C(CSc1nnc(-c2cc3ccccc3cc2O)n1Cc1ccco1)c1ccc(F)cc1	81	0	0	0	0	0
CCOc1cc(OCC)cc(C(=O)N2CCC[C@H]2C(=O)N2CCC[C@H]2C(=O)N[C@H](C)c2ccccc2)c1	-	-	-	-	0	-
CN(Cc1ccccc1)C(=O)c1cnc(Cc2c[nH]c3ccccc23)c(I)c1	-	-	-	-	0	0
CCn1c(COc2ccc(Cl)cc2)nnc1SCc1nc2ccccc2[nH]1	91	0	0	0	0	0
Oc1c(Br)cc(Br)cc1C=Nc1ccc2[nH]ncc2c1	0	0	0	0	0	0
CCOC(=O)C1=CCN(S(=O)(=O)c2ccc(Br)cc2)C1c1cccc(C)c1 (centres undefined)	-	-	-	-	0	0
COc1ccc(Cc2c(-c3ccc(C#N)cc3)nc3c(Cl)cc(C(F)(F)F)cn23)c(C)c1	-	-	-	-	0	-
S=c1nn[nH]n1C12CC3CC(CC(C3)C1)C2	102	0	0	0	0	0
COc1cccc2sc3ccc(NCc4ccc5c(c4)OCO5)cc3c(=O)c12	0	52	0	0	0	0
COc1ccc(-n2ncc3c2CC(C)(C)CC3NC(=O)CCn2cncn2)cc1 (centres undefined)	89.8	0	0	0	0	0
CC(=O)Nc1ccc(-c2ccnc3c2CC(C)(C(=O)Nc2cccc(OC(F)(F)F)c2)O3)cc1 (centres undefined)	-	-	-	-	0	0
CCCCNC(=O)C[C@@H]1C[C@@]2(C(=O)OC)CCCCC=C2N(CCC2=CCCCC2)C1=O	-	-	-	-	0	-
CCCCCCC1NC(C(=O)O)CS1 (centres undefined)	0	0	0	0	0	38.0
COc1ccc2nc(NC(=S)NC(=O)c3ccco3)sc2c1	0	0	0	0	0	0
